# Rows were chosen to be rich in hits. Some 9.9% of all compounds tested hit in one or more screens of this group.
# KB-V1 MDR tox – KB-V1 MDR subline cytotoxicity; KB-V1 MDR cells viability, CellTiter-Glo, 72 h; Potency, µM (highest dose often 46.1 µM), actives largely listed as cytotoxic; hit rate 3.4% among 400,000; AID 1347076; also: nearly all actives have a fitted effect of over 60% in size
#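 Readout: CellTiter-Glo luminescence, 10 min after addition. Cells: KB-V1 MDR subline, 72 h at 37 degrees C with compound. Analysis: corrected, normalized data fitted to concentration-effect curves.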
# IL-1B inflam inh – inflammasome signaling inhibition, IL-1 beta readout; THP-1 LPS/ATP IL-1B secretion, AlphaLISA, 16 h; hits give low values; activity change, % at 57.5 µM; hit rate 4.7% among 360,000; AID 743279; in the data active = activity change below about -50%; inconclusive = mostly about -30% to -49%
#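 THP-1 cells pretreated 1 hr with compounds (up to 57.5 uM final), then stimulated with LPS (250 ng/mL final) plus ATP (1.25 mM final); secreted IL-1B measured by AlphaLISA after 16 hr, decreased signal indicating inhibition.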
# MCF10A rereplic – inducers of DNA re-replication in MCF 10A breast cells | MCF 10A DNA re-replication, Hoechst nuclear intensity, 48 h | hit rate 2.9% among 350,000 | Potency, µM (titrated, usually from 46.1 µM), hits mostly activators | AID 624296; also: nearly all actives have a fitted effect of over 50% in size
# SW480 rereplic – induces DNA re-replication in SW480 colon adenocarcinoma cells | SW480 DNA re-replication, Hoechst DNA content imaging, 48 h | Potency, µM (titrated, usually from 46.1 µM), hits mostly activators | hit rate 1.8% among 340,000; also: nearly all actives have a fitted effect of over 55% in size
#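 Readout is total intensity of Hoechst-stained nuclei, excited at 405 nm and collected at 500-530 nm. Compound treatment lasted 48 hr at 37 C in 5% CO2 before staining.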
# KB-3-1 cytotox – kills parental KB-3-1 adenocarcinoma cells; KB-3-1 viability, CellTiter-Glo ATP luminescence, 72 h; Potency, µM (highest dose often 46.1 µM), actives largely listed as cytotoxic; hit rate 1.4% among 400,000; also: nearly all actives have a fitted effect of over 60% in size
#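 Cells are dispensed, compounds pinned in, plates held at 37 °C for 72 h, then CellTiter-Glo is added and luminescence read after 10 minutes. Cell line: parental KB-3-1 in phenol-red-free DMEM, 10% FBS.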
# Hits are given with their value; - = inactive; ? = inconclusive; . = no result shown. Unless noted, calls follow the shape of the dose curve; as a rule, active = well fitted curve in the direction sought with a large enough effect; inconclusive = small, poorly fitted or top-dose-only effect, or another doubt; inactive = no such curve, though single readings can be large; an effect the other way counts as inactive or inconclusive.
SMILES,KB-V1 MDR tox,IL-1B inflam inh,MCF10A rereplic,SW480 rereplic,KB-3-1 cytotox
O=C1CNCc2[nH]c3ccccc3c2N1c1ccccc1,23.1µM,-,?,-,-
COc1cccc(OCCc2c(C)n[nH]c2C)c1,21µM,-,-,-,?
O=C(O)c1ccc(N/N=C/c2ccc(-c3ccccc3)cc2)cc1,-,-,1.3µM,20.6µM,?
CC(C)c1cc(Cn2c3ccccc3c(=O)n2C(C)Cn2cc(CCCC#N)nn2)on1 (stereo not given),-,-,.,.,-
CC1=C(C(=O)Nc2ccccc2)C(c2cccnc2)n2nc(SCc3ccccc3Cl)nc2N1 (stereo not given),-,.,.,.,-
O=C1c2ccccc2[C@@H]2C[C@@H](O)[C@H](Nc3cccc4ccccc34)CCN12,-,-,?,18µM,-
CCc1nn(CC(=O)NCCN(CC)CC)c(=O)c2cc3occc3n12,?,.,.,.,-
CCOP(=O)(OCC)c1cccc(P(=O)(c2ccccc2)c2ccccc2)c1O,-,-,-,-,-
c1ccc2c(-c3[nH]ncc3CNCCCn3ncc4ccccc43)cccc2c1,?,?,?,?,-
CCN1CCN(C(=O)c2c(-c3c(Cl)cccc3Cl)noc2C)CC1,-,-,-,-,-
CCN(C(=O)CSc1ncc2c(n1)-c1cc(Cl)ccc1N(Cc1ccccc1)S2(=O)=O)c1cccc(C)c1,-,.,.,.,-
CC(C)(C)c1ccc(C(=O)Nc2cccc3c(=O)[nH][nH]c(=O)c23)cc1,-,-,?,?,?
COc1ccc2nc3ccccc3nc2c1N,?,-63,?,-,-
Nc1nc(N)c2c(ccc3c2ccn3Cc2cccc([N+](=O)[O-])c2)n1,1.84µM,-108.7,.,.,0.581µM
O=C(Nc1c(C(=O)c2ccccc2)oc2ccccc12)c1cc(-c2ccccc2O)n[nH]1,?,-,?,?,?
COc1ccc(NC(=O)CN(C)C(=O)/C=C/c2ccc(OCc3ccccc3)cc2)cc1,?,-,?,-,?
COc1ccc(C)cc1NC(=O)c1cc2c(=O)n3cccc(C)c3nc2s1,-,.,.,.,-
COc1ccc(C(=O)CC(=O)C(=O)Nc2ccc([N+](=O)[O-])cc2C)cc1,?,-,-,-,-
CN(C)c1nc(SCC(=O)Nc2ccccc2)nc(N2CCOCC2)n1,?,-,-,-,-
CC(C)(C)C1CCc2onc(C(=O)NC3CCCC3)c2C1 (stereo not given),16µM,-,?,-,?
CC(CN1CCN(C)CC1)OC(=O)c1ccc(Cl)cc1 (stereo not given),-,-83.7,?,-,-
Cc1ccc2c(c1)c1c(n2CC(O)CN2CCC(C)CC2)CCCC1 (stereo not given),-,-65,-,-,-
Cc1cccc(NC(=S)N(CCCN2CCOCC2)Cc2cn(C)c3ccccc23)c1,-,-,?,?,?
O=C(C1CCCCC1)N1C[C@H](n2cc(C3CC3)nn2)[C@@H](O)C[C@@H]1c1ccccc1,?,-,.,.,-
COc1ccc(CCNC(=O)CCC(=O)NC2CCCC(C)C2C)cc1OC (stereo not given),-,-,-,-,-
SMILES,KB-V1 MDR tox,IL-1B inflam inh,MCF10A rereplic,SW480 rereplic,KB-3-1 cytotox
CCc1nc2c(OCc3ccc(Cl)cc3)cccn2c1N(C)C(=O)c1ccco1,?,-62,.,.,?
COc1ccc(N2CCN(C(=O)c3csc4ccccc34)CC2)cc1,21µM,-,-,-,-
Cc1cc(C)c2c(CN3CCCCC3)cc(=O)oc2c1,-,-,-,-,-
Cc1cc(C)nc(-n2nc(C)c(Sc3ccc(F)cc3)c2N)n1,?,-,3.3µM,18µM,-
Cc1cc(N(C)Cc2ccccc2)nc(-c2ccccc2)n1,?,-,?,?,?
CCOC(=O)CN1N=C(/C=C/c2ccc(C)cc2)CCC1=O,5.8µM,-,-,-,5.2µM
O=C(CCC(=O)c1ccc(Oc2ccccc2)cc1)Nc1ccc(Cl)cc1Cl,-,?,?,5.8µM,-
COc1ccc(C2C(C#N)=C(N)Oc3c2sc2nc(C)cc(C)c32)cc1 (stereo not given),21µM,-,16µM,?,?
Cc1c(Nc2nc3ccccc3n3c(C)nnc23)cccc1C(=O)O,?,.,.,.,-

# Assay outcomes from PubChem.
